Laboratory results reported in article PMC5540273 (PLoS ONE, 2017).

Tests used:
Conditions in all cases: concentration: 1 μM, replicates: in singlicate; n = 1
[1] = test system: T1, RSK1(Kin.Dom.1-N-terminal)
T1 construct: gene RPS6KA1

[2] = test system: T2, RSK1(Kin.Dom.2-C-terminal)
T2 construct: gene RPS6KA1

[3] = test system: T3, RSK2(Kin.Dom.1-N-terminal)
T3 construct: gene RPS6KA3

[4] = test system: T4, RSK2(Kin.Dom.2-C-terminal)
T4 construct: gene RPS6KA3

[5] = test system: T5, RSK3(Kin.Dom.1-N-terminal)
T5 construct: gene RPS6KA2

[6] = test system: T6, RSK3(Kin.Dom.2-C-terminal)
T6 construct: gene RPS6KA2

[7] = test system: T7, RSK4(Kin.Dom.1-N-terminal)
T7 construct: gene RPS6KA6

[8] = test system: T8, RSK4(Kin.Dom.2-C-terminal)
T8 construct: gene RPS6KA6

[9] = test system: S6K1
[10] = test system: SBK1
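Further: KINOMEscan kinase panel screen.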

SMILES | %Inh [1] | %Inh [2] | %Inh [3] | %Inh [4] | %Inh [5] | %Inh [6] | %Inh [7] | %Inh [8] | %Inh [9] | %Inh [10]
C[C@@H]1CC[C@H](C(=O)NC2CCCCC2)CN1c1cc(-c2ccc3c(N)n[nH]c3c2)nc(N)n1 [GSK2291363] | 31% | 6% | 32% | 28% | 23% | 6% | 11% | 26% | 8% | 14%
Nc1ncnc2c1ncn2-c1ccc(Cl)cc1 [AH2635] | 9% | 4% | 0% | 0% | 0% | 0% | 0% | 46% | 0% | 0%
Nc1nc(N)c2nc(-c3ccccc3)[nH]c2n1 [SKF-12778] | 0% | 0% | 9% | 9% | 18% | 0% | 15% | 1% | 8% | 10%
Cc1cccc(-c2cc(-c3c[nH]nc3-c3ccccn3)ccn2)c1 [GW679395] | 9% | 0% | 0% | 7% | 6% | 12% | 0% | 49% | 0% | 5%
COc1cccc(C2=C(N(C)c3ccccc3)C(=O)NC2=O)c1 [SB-334865] | 0% | 0% | 0% | 5% | 11% | 5% | 0% | 19% | 10% | 0%
CCC(=O)c1c(-c2ccccc2)c2cc(Cl)ccc2c(=O)n1Cc1ccc(C(=O)O)cc1 | 0% | 0% | 0% | 0% | 0% | 0% | 0% | 0% | 0% | 0%
O=C(Nc1n[nH]c2nc(-c3ccccc3)c(Br)cc12)C1CC1 [SB-708998] | 0% | 0% | 7% | 29% | 0% | 0% | 18% | 2% | 0% | 17%
Nc1nccc2scc(-c3ccc4c(c3)CCN4C(=O)Cc3ccccc3)c12 [GSK2576924] | 9% | 20% | 0% | 0% | 8% | 7% | 0% | 11% | 2% | 2%
COc1cc2ncn(-c3cc(OCc4ccncc4)c(C(N)=O)s3)c2cc1OC [GSK336313] | 25% | 0% | 6% | 0% | 0% | 0% | 0% | 0% | 0% | 24%
CN(C)c1cc(-c2ccc3c(N)n[nH]c3c2)nc(N)n1 [GSK2219329] | 11% | 0% | 0% | 0% | 0% | 4% | 0% | 14% | 2% | 7%
COc1cc(Nc2nccc(N3CCC(NC(=O)C(C)c4ccc(Cl)cc4)C3)n2)cc(OC)c1OC (centres unmarked) [GSK1379757] | 21% | 0% | 2% | 1% | 0% | 0% | 0% | 5% | 0% | 12%
O=C(NCc1cccs1)c1cc(C(=O)c2c(Cl)cccc2Cl)c[nH]1 [GW823670] | 16% | 13% | 2% | 0% | 0% | 18% | 0% | 0% | 7% | 0%
COc1cc2nccc(Nc3ccc(OCc4ccc(NC(C)=O)cc4)cc3)c2cc1OC.Cl [GW440135] | 0% | 0% | 19% | 0% | 4% | 0% | 2% | 0% | 9% | 5%
O=C(Nc1n[nH]c2cc(-c3ccccc3F)ccc12)C1CC1 [SB-733371] | 32% | 0% | 34% | 0% | 0% | 0% | 0% | 0% | 0% | 17%
Fc1cccc(CSc2nnc(-c3ccc4c(c3)CCO4)o2)c1 | 0% | 23% | 14% | 18% | 0% | 8% | 15% | 16% | 9% | 0%
COc1ccc(-n2cnc3c(N)ncnc32)cc1 [SKF-97236] | 0% | 0% | 11% | 22% | 9% | 0% | 9% | 36% | 9% | 13%
COc1ccc(-c2cc3c(C)nc(N)nc3n([C@H]3CC[C@H](OCCO)CC3)c2=O)cn1 | 0% | 9% | 0% | 0% | 16% | 12% | 0% | 23% | 0% | 0%
Cc1cccc(-c2nc(Nc3ccc4c(cnn4C)c3)c3ccccc3n2)n1 [GW876731] | 32% | 0% | 26% | 0% | 24% | 0% | 8% | 0% | 0% | 10%

SMILES | %Inh [1] | %Inh [2] | %Inh [3] | %Inh [4] | %Inh [5] | %Inh [6] | %Inh [7] | %Inh [8] | %Inh [9] | %Inh [10]
COc1ccc(-c2cc3c(C)nc(N)nc3n([C@H]3CC[C@H](O)CC3)c2=O)cn1 | 6% | 0% | 0% | 0% | 0% | 0% | 0% | 0% | 0% | 0%
COc1ccc(CNC(=O)NC2CCN(c3ccnc(Nc4ccc(F)cc4)n3)C2)cc1 (centres unmarked) [GSK1379706] | 14% | 28% | 0% | 3% | 15% | 31% | 0% | 20% | 0% | 0%
Cl.c1ccc(Cn2cnc3cc(Nc4ncnc5ccccc45)ccc32)cc1 [GW272142] | 0% | 0% | 0% | 0% | 0% | 6% | 0% | 5% | 0% | 1%
CN1C(=O)C(Nc2ccccc2)=C(c2ccccc2)C1=O [SB-300079] | 8% | 0% | 37% | 0% | 0% | 0% | 10% | 12% | 0% | 0%
CCS(=O)(=O)c1ccc(OC)c(Nc2ncc(-c3ccc(F)cc3)o2)c1.Cl [GW591947] | 11% | 0% | 0% | 22% | 0% | 2% | 0% | 3% | 0% | 0%
FC(F)(F)c1ccc(-c2ncn(CCCN3CCOCC3)c2-c2ccncc2)cc1 [SB-217780] | 11% | 6% | 0% | 28% | 32% | 19% | 1% | 44% | 0% | 13%
Nc1nc(-c2ccccc2F)c(-c2ccnc3ccccc23)s1 [GW560459] | 0% | 35% | 6% | 95.6% | 0% | 1% | 0% | 89% | 0% | 6%
CCC(=O)c1c(-c2ccccc2)c2cc(Cl)ccc2c(=O)n1Cc1cc(S(C)(=O)=O)n(CC(F)F)n1 | 2% | 0% | 5% | 0% | 0% | 0% | 13% | 1% | 0% | 0%
CCC(=O)c1c(-c2ccccc2)c2cc(Cl)ccc2c(=O)n1Cc1cc(C(=O)NC2CC2)n(C)n1 | 0% | 8% | 0% | 30% | 6% | 0% | 8% | 0% | 7% | 0%
O=c1cc(N2CCOCC2)nc2n(Cc3ccc(F)c(Cl)c3)ccn12 [GSK2297099] | 19% | 10% | 0% | 0% | 27% | 0% | 0% | 11% | 0% | 0%
CN1C(=O)C(Nc2cc(Cl)c(O)c(Cl)c2)=C(c2ccc(Cl)cc2)C1=O [SB-404321] | 0% | 0% | 5% | 0% | 0% | 9% | 0% | 0% | 17% | 0%
Cc1c(Cn2c(C)nn3c(=O)cc(N4CCO[C@H](C)C4)nc23)cccc1C(F)(F)F [GSK2373690] | 49% | 0% | 9% | 0% | 22% | 0% | 0% | 0% | 9% | 28%
COc1ccc(Nc2nccc(N3CCC(NS(=O)(=O)c4ccc(NC(C)=O)cc4)C3)n2)cc1 (centres unmarked) [GSK1379729] | 0% | 0% | 0% | 18% | 6% | 0% | 0% | 5% | 0% | 4%
O=C(Nc1ccc2c(c1)OCO2)NC1CCN(c2ccnc(NCc3ccc(F)cc3)n2)CC1 [GSK1379859] | 1% | 0% | 3% | 99.5% | 0% | 0% | 0% | 0% | 8% | 11%
Cc1nnc(-c2ccc(C)c(-c3ccc(C(=O)O)cc3)c2)o1 [GW608005] | 2% | 2% | 0% | 2% | 3% | 0% | 0% | 2% | 10% | 4%
COc1cc2ncn(-c3cc(OCc4ccncc4Br)c(C(N)=O)s3)c2cc1OC [GW854278] | 0% | 22% | 19% | 0% | 20% | 0% | 25% | 7% | 0% | 2%
COc1cccc(C2=C(Nc3cccc(C(=O)O)c3)C(=O)NC2=O)c1 [SB-390770] | 0% | 0% | 4% | 15% | 8% | 0% | 20% | 10% | 6% | 18%
